Data published in PubChem BioAssay.
Activity calls are given as the source filed them. Unless noted, how the calls were made is not given here.

Assays:
[1] = HepG2 liver cancer cell viability effects, profiling panel, resazurin fluorescence, 24 h, PK04 Diversity Set (AID 1172); conditions: higher = more signal; further: test concentration not given here
[2] = basal S. cerevisiae growth modulation, no modifier, primary screen, OD600, strain BY4716, 24 h, basal condition (AID 1173); conditions: OD600, 24 h, higher = more signal, called active from +8 up or from −8 down
[3] = MM1S myeloma cell viability, profiling panel, resazurin fluorescence, basal, 24 h, PK04 Diversity Set (AID 1174); conditions: higher = more signal, called active from +8 up or from −8 down;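 further: MM1S multiple myeloma cell line; test concentration not given here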
[4] = target: Dihydroorotate dehydrogenase (quinone), mitochondrial (Plasmodium falciparum (isolate 3D7)) (UniProt Q08210); assay: PfDHODH enzyme inhibitors, primary screen, biochemical, C-terminal His tag, absorbance 600 nm (AID 1175); conditions: DCIP absorbance 600 nm, higher = more signal, called active from +8 up or from −8 down;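 further: recombinant parasite enzyme with a five histidine tag at its C terminus; test concentration not given here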
[5] = P. aeruginosa biofilm formation inhibitors, primary screen, strain PAO1, LB-PBS medium, absorbance 600 nm (AID 1176); further: test concentration not given here; conditions: P. aeruginosa PAO1 growth/biofilm, A600, 12 h; higher = more signal
[6] = S. cerevisiae RM11-1a growth modifiers, primary screen, strain RM11-1a, OD600, basal, 24 h (AID 1177); conditions: OD600, 24 h, higher = more signal, called active from +8 up or from −8 down;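 further: cultures grown under basal conditions with no added stressor; test concentration not given here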
[7] = E. coli acrAB mutant growth effects, primary screen, E. coli filamentation inducers, strain DRC39, OD650, 24 h (AID 1178); conditions: higher = more signal, called active from +8 up or from −8 down;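 further: growth measured as culture turbidity by optical density at 650 nm; test concentration not given here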
[8] = E. coli acrAB mutant growth effects, primary screen, E. coli filamentation inducers, strain DRC39, OD650, 48 h (AID 1179);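 further: screen aims at cell division blockers that make cells filament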; conditions: E. coli DRC39 delta-acrAB growth, higher = more signal, called active from +8 up or from −8 down
[9] = RPMI8226 myeloma cell viability, profiling panel, resazurin fluorescence, basal, 24 h, PK04 Diversity Set (AID 1180); conditions: higher = more signal;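 further: RPMI8826 multiple myeloma cell line at 5000 cells per well; test concentration not given here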
[10] = target: E3 ubiquitin-protein ligase XIAP (Homo sapiens) (UniProt P98170); assay: XIAP binders, primary screen, biophysical, small-molecule microarray, fluorescence 635 nm (AID 1181); conditions: small-molecule microarray binding, higher = more signal;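 further: score merges 667 nm emission and signal to noise over triplicate slides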
Sequence of E3 ubiquitin-protein ligase XIAP (Homo sapiens) (P98170 whole entry, looked up): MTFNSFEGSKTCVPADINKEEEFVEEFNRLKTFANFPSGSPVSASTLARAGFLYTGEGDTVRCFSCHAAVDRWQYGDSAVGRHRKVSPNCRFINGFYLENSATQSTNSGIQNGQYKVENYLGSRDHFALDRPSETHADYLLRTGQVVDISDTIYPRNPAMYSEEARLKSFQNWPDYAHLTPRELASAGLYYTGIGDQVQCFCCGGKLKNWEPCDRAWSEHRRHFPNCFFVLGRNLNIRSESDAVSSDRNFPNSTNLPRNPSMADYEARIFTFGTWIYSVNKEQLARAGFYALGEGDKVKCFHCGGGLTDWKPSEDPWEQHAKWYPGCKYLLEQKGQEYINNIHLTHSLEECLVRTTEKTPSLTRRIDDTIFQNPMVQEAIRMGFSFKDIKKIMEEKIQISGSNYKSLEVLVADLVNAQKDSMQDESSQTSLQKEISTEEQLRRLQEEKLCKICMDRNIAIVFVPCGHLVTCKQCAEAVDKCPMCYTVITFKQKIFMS

Sequence of Dihydroorotate dehydrogenase (quinone), mitochondrial (Plasmodium falciparum (isolate 3D7)) (Q08210 whole entry, looked up): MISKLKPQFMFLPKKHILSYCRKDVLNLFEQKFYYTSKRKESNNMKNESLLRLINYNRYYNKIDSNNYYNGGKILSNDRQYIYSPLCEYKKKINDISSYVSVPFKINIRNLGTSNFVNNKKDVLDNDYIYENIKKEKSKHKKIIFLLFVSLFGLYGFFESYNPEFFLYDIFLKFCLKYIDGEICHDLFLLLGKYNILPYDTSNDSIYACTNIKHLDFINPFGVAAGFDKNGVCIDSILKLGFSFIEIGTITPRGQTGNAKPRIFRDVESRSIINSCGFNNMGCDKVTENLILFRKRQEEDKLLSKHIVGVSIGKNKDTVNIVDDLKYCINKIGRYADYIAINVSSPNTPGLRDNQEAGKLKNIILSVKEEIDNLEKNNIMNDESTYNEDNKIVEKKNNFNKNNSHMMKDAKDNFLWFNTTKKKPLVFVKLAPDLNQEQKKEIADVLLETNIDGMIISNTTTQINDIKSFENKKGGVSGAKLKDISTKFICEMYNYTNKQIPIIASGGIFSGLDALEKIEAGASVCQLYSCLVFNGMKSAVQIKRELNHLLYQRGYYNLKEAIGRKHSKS

Structure (SMILES)	z-score [1]	z-score [2]	z-score [3]	composite z-score [4]	z-score [5]	z-score [6]	z-score [7]	z-score [8]	z-score [9]	composite z-score [10]
COc1ccc(O[C@H]2C=C[C@@H](c3ccccc3)O[C@@H]2COC(=O)CCC(C)=NO[C@@H](C)c2cc(-c3c(C)cc(C)cc3C)no2)cc1	0.716	1.04 (inactive)	0.622 (inactive)	0.188 (inactive)	-0.421 (inactive)	0.108 (inactive)	0.291 (inactive)	-0.893 (inactive)	1.14	-0.151
COCCOC(=O)N1C(=O)[C@@]2(c3cc(C#Cc4ccc(OC)cc4)ccc31)[C@H](c1ccc(O)cc1)N1[C@H](c3ccccc3)[C@H](c3ccccc3)OC(=O)[C@H]1[C@@H]2C(N)=O	-0.422	-0.306 (inactive)	-1.02 (inactive)	-0.0395 (inactive)	0.898 (inactive)	0.0054 (inactive)	0.761 (inactive)	0.0669 (inactive)	-2.3	-0.0559
CC=CC1=C(CO)[C@H](O)[C@H]2O[C@H]2[C@H]1O	-0.557	0.977 (inactive)	-0.667 (inactive)	0.439 (inactive)	-0.47 (inactive)	0.618 (inactive)	-0.227 (inactive)	-0.299 (inactive)	0.0421	0.0774
CO[C@H]1COC(=O)CC=C[C@H](C)[C@@H](NS(=O)(=O)c2ccc(C)cc2)COC(=O)CC=C[C@@H]1C	0.55	-1.66 (inactive)	-0.31 (inactive)	-2.98 (inactive)	-0.573 (inactive)	-4.14 (inactive)	-0.721 (inactive)	-1.03 (inactive)	-0.203	-0.255
COC(=O)C1=C(C)N(Cc2ccccc2)[C@]23O[C@](C(=O)OC)(C(=O)N2[C@@H]1c1ccccc1)[C@H]1CCOC(=O)[C@H]13	0.338	0.424 (inactive)	0.444 (inactive)	1.01 (inactive)	-0.765 (inactive)	1.55 (inactive)	0.0676 (inactive)	-0.164 (inactive)	0.732	0.0896
COc1ccc(-c2ccc3c(n2)CCCN3CC(O)CN2CCCc3nc(C)c(C)cc32)cc1 (stereo not given)	-0.671	-1.75 (inactive)	-0.559 (inactive)	1.18 (inactive)	0.274 (inactive)	-0.256 (inactive)	0.975 (inactive)	0.65 (inactive)	-0.836	1.15
C[C@H](c1ccccc1)N1C(=O)[C@H]2[C@@H]3C(=CC[C@H]2C1=O)C(=O)[C@H]1O[C@H]1[C@H]3O	-2.54	-3.82 (inactive)	-8.01 (active)	-1.74 (inactive)	-0.993 (inactive)	-0.141 (inactive)	0.144 (inactive)	0.494 (inactive)	-5.33	0.288
O=C1C[C@]2(c3ccc([N+](=O)[O-])cc3)C(=O)N(CCN3CCOCC3)c3cc(CO)ccc3[C@H]2N1CC12CC3CC(CC(C3)C1)C2	-0.0113	-0.0207 (inactive)	0.639 (inactive)	-6.92 (inactive)	0.277 (inactive)	-0.028 (inactive)	0.577 (inactive)	-0.0127 (inactive)	-0.391	0.476
O=C1c2ccccc2[C@@]2(Cc3ccccc3N(C3CC3)C2=O)[C@H](c2ccc(CO)cc2)N1Cc1ccccc1C(F)(F)F	-0.506	0.194 (inactive)	0.187 (inactive)	-9.3 (active)	0.242 (inactive)	-0.887 (inactive)	-0.201 (inactive)	-0.136 (inactive)	-0.398	0.0428
COCCOC(=O)N1C(=O)[C@@]2(c3cc(C#CCNC(N)=O)ccc31)[C@H](c1ccccc1OCCO)N1[C@H](c3ccccc3)[C@H](c3ccccc3)OC(=O)[C@H]1[C@@H]2C(=O)N1CCN(c2ncccn2)CC1	-0.0783	0.353 (inactive)	-0.0546 (inactive)	-1.48 (inactive)	2.49 (inactive)	0.733 (inactive)	0.924 (inactive)	1.18 (inactive)	0.241	-0.152
CCOC(=O)C[C@H]1[C@H](OC(=O)c2ccc(C(=O)c3ccccc3)cc2)[C@@H](NC(=O)c2ccc(-c3ccccc3)cc2)c2cc(OCCCO)ccc2N1C(=O)c1ccc2ccccc2n1	0.206	-1.1 (inactive)	0.38 (inactive)	-1.69 (inactive)	-0.0998 (inactive)	-0.0276 (inactive)	0.254 (inactive)	1.23 (inactive)	0.909	0.119
COC(=O)CC=C[C@H](C)[C@@H](OCc1ccccc1Br)C(C)C	-0.285	-0.553 (inactive)	-2.19 (inactive)	-0.216 (inactive)	0.274 (inactive)	-0.158 (inactive)	0.824 (inactive)	0.661 (inactive)	-1.89	0.157
